Measurements taken from PMC12864922, “TDP-43 directly inhibits mRNA accumulation in neurites through modulation of mRNA stability”.
In all, about 9,900 sequences were measured (“r (bound/input frequency ratio)”: median about 0.7, highest 2% from about 6.5 on). For the sample, the highest values were picked, then their nearest neighbours and some sequences at random.

B1: ENSMUSG00000058297.302|Spock2|29:34 (ssRNA)
RNA: GGGAGUUCUACAGUCCGACGAUCGCUUCGAUAUCCGCAUGCUAAUGCCCAGGAAGAGUGAGGGCAGCCCCCACACACGUGGAAGAGGCUGGGCAGCUAGCUACUGGGGACCUUGUGCUGAGGCUUCCAGGACAAAGCCCCAGUCUGGCUCUCCCCCAGCCUCUCAGGGGCACUGGCUGGUCACAUCCACUGAGUAUUGAUCGGUUGGACUUUAGGGAAGAGCCUCCUCCUUCCCAUUCCUUUCUGCCACCCUGGAAUGGCCACCUUAAUCGUCAUCUCCUCGGGGGGAAUACGGAAAUGUCACCUCUUGCGGUCGCACUAGUGUGGAAUUCUCGGGUGUCAAGG
B2: ENSMUSG00000042529.388|Kcnj12 (ssRNA)
RNA: GGGAGUUCUACAGUCCGACGAUCGCUUCGAUAUCCGCAUGCUAAGGCUGGAUGCUGGCCACAGACAUGAUCAGUCCGACUUGAGUCCCUGCCCUGCCCUGGUUAUGCAGGCUGUACGACGCAGUGUGCAUCAGUCUGAGGAGUCUGGUGGUAAGUAAGCCUCUGCAGCAGACCCUGUCGGAGGCCAUGGGGGCGUGUGUGUGUGUGUGUGUGUGUGUGUGUGUGUGUGUGUGUGUGUGUGUGUGUGAACAUGUGUGAGGGUGUGGAGGUCCCAGGGUGUGUGUAUGUGAAUGUCAGUGGCUUGCUCUUGCGGUCGCACUAGUGUGGAAUUCUCGGGUGUCAAGG
B3: ENSMUSG00000042529.387|Kcnj12 (ssRNA)
RNA: GGGAGUUCUACAGUCCGACGAUCGCUUCGAUAUCCGCAUGCUACUGGUCAGGCUGGAUGCUGGCCACAGACAUGAUCAGUCCGACUUGAGUCCCUGCCCUGCCCUGGUUAUGCAGGCUGUACGACGCAGUGUGCAUCAGUCUGAGGAGUCUGGUGGUAAGUAAGCCUCUGCAGCAGACCCUGUCGGAGGCCAUGGGGGCGUGUGUGUGUGUGUGUGUGUGUGUGUGUGUGUGUGUGUGUGUGUGUGUGUGUGAACAUGUGUGAGGGUGUGGAGGUCCCAGGGUGUGUGUAUGUGAAUGUCAGUCUCUUGCGGUCGCACUAGUGUGGAAUUCUCGGGUGUCAAGG
B4: ENSMUSG00000042529.386|Kcnj12 (ssRNA)
RNA: GGGAGUUCUACAGUCCGACGAUCGCUUCGAUAUCCGCAUGCUACCUGAACUGGUCAGGCUGGAUGCUGGCCACAGACAUGAUCAGUCCGACUUGAGUCCCUGCCCUGCCCUGGUUAUGCAGGCUGUACGACGCAGUGUGCAUCAGUCUGAGGAGUCUGGUGGUAAGUAAGCCUCUGCAGCAGACCCUGUCGGAGGCCAUGGGGGCGUGUGUGUGUGUGUGUGUGUGUGUGUGUGUGUGUGUGUGUGUGUGUGUGUGUGAACAUGUGUGAGGGUGUGGAGGUCCCAGGGUGUGUGUAUGUGAAUCUCUUGCGGUCGCACUAGUGUGGAAUUCUCGGGUGUCAAGG
B5: ENSMUSG00000042529.397|Kcnj12 (ssRNA)
RNA: GGGAGUUCUACAGUCCGACGAUCGCUUCGAUAUCCGCAUGCUACUGGUUAUGCAGGCUGUACGACGCAGUGUGCAUCAGUCUGAGGAGUCUGGUGGUAAGUAAGCCUCUGCAGCAGACCCUGUCGGAGGCCAUGGGGGCGUGUGUGUGUGUGUGUGUGUGUGUGUGUGUGUGUGUGUGUGUGUGUGUGUGUGAACAUGUGUGAGGGUGUGGAGGUCCCAGGGUGUGUGUAUGUGAAUGUCAGUGGCUUGGGUGCUGUGUGGAGAGAGAGAGAGAGAGAGAGAGAGAGAGAGAGAGAGAGAGAGCUCUUGCGGUCGCACUAGUGUGGAAUUCUCGGGUGUCAAGG
B6: ENSMUSG00000022095.3|Fam160b2|123:127 (ssRNA)
RNA: GGGAGUUCUACAGUCCGACGAUCGCUUCGAUAUCCGCAUGCUAAAGGAGCUGGCUGCCAUUGCGUUUGUCAAGUUUCCCCCACACGGUCCUUACCUGAACUUCUCUCCACCUCCAGAAGGGCAAGUCUGAGCCAGGAGCAUGACGGGUGGGGGAAGAUUCCUGCCACACAACUUCUGCCCACGGGCAGUCUCCUGCCUGGCCAUGCUGCCACUCUGUCCUCCAUGCCGGGGACUUCAGCUGCAGGACACCUCACCUGUUGACCCCACGAGCUGAGGUUUCAAGGAGGUGCUGGCUCCUAAGGCCUCUUGCGGUCGCACUAGUGUGGAAUUCUCGGGUGUCAAGG
B7: ENSMUSG00000004113.146|Cacna1b|6:10;184:188;241:245;249:253 (ssRNA)
RNA: GGGAGUUCUACAGUCCGACGAUCGCUUCGAUAUCCGCAUGCUACACAUCAUACUAGAGAUGCGCUCAAGGGCCUGCCUUUCACCUACACUGUCACCAUAACAGGGACCAAAUCUGGAGGAUGUCCUUGCUGUUGAUUCUGGUUUUCAGUCACAACACUUUCACUGUUUGUCAUUUCUAUGUAGUUGAUCUAGAAAAAGCAGAAAUCAAAACAGGAAAGGAAAUGUUACACAAACUUUAAAAAAAAAGUCAACAUGUAGGAAGGUCUCCAUUUUGCAUUGUUUCACACACUUCAUACCAAUGUUCUCUUGCGGUCGCACUAGUGUGGAAUUCUCGGGUGUCAAGG
B8: ENSMUSG00000031028.47|Tub (ssRNA)
RNA: GGGAGUUCUACAGUCCGACGAUCGCUUCGAUAUCCGCAUGCUACUGAAGCAGGGGGGACAGCAAAUGGGUAUGACAGGAGAAGAAUAUUUCUGUGCCCCAAGGUCAACACACAUGCCCAGUCCUGGGUCAGUCCCCUGCUGCAGUGGUGUUAUCACACCGGAAAGCCUCUUCACCUGGAGGUACAGAGGGAGAGGAAGCACAAGCCUGGCUGCUGUGGCUCAGCCAUCCACUCAGCCUACGAGUCAGAGACAGUGGGUGUCCCGGGAAGCAGGGGUACAGUGAGUGUGUGUGUAUGUACAGGGCUCUUGCGGUCGCACUAGUGUGGAAUUCUCGGGUGUCAAGG
B9: ENSMUSG00000043670.69|Diras1 (ssRNA)
RNA: GGGAGUUCUACAGUCCGACGAUCGCUUCGAUAUCCGCAUGCUACCAUUCUAUCUGCACCCCACAACCACACACUGGAGGUUUGAUCCCUGUGGAUCUGAAAACAGGGACCUGGCUAAGGAACUGCUCAUCCCAGUCAGGCCCAGAGAGGUUACCUUGCCUCUCCAUCUCUGUCCCUGUGUGCCCAGCCAUGCCCACUGUCCCUGUCCCUCACAUUCUAUCACUGUGACCUCUGGGGAGUGCCCAUUGACCUCAUCUUCCUUCACUAAUAUCUUAUUUCUUUCACCUGAUCCUGUCCUUUCCCCCUCUUGCGGUCGCACUAGUGUGGAAUUCUCGGGUGUCAAGG

Target: TDP-43 (Homo sapiens, UniProt Q13148 1-414)
Experiment: RNA Bind-n-Seq with designed 260-mer pool; 25 mM Tris-HCl, 150 mM KCl, 3 mM MgCl2, BSA (printed 500 mg/mL), 20 units/mL SUPERase IN; pH not stated; 500 nM RNA pool, 1 h, 4 C; TDP-43 5, 50, 500 nM; high values mean tight binding
Details: protein: recombinant; tags: SBP (GST cleaved off with PreScission; pGEX-GST-SBP)
Outline: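 An in vitro-transcribed pool of 260-nt 3′ UTR oligos (500 nM) was incubated for 1 h at 4 °C with recombinant SBP-tagged TDP-43 at 5, 50 or 500 nM held on streptavidin beads. The buffer contained 25 mM Tris-HCl, 150 mM KCl, 3 mM MgCl2, BSA and SUPERase IN. Biotin-eluted bound RNA was sequenced, and binding, R, is each oligo's normalized read abundance in the bound sample over that in input.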

Sequence of TDP-43 (Q13148 whole entry): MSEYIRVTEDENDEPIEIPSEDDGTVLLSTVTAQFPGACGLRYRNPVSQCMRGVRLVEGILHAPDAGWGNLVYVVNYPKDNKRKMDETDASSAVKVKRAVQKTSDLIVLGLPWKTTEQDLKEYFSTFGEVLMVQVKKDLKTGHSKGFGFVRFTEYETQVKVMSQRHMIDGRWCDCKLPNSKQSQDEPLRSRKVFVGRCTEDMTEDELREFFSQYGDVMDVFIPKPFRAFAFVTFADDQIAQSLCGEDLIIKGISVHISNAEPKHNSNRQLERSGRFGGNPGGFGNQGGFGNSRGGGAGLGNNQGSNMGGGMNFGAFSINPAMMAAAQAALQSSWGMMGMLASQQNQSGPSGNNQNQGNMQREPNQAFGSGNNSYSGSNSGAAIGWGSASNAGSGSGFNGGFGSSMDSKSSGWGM

Binder	binding signal
B1	0.746 R (bound/input frequency ratio)
B2	9.68 R (bound/input frequency ratio)
B3	12.1 R (bound/input frequency ratio)
B4	6.36 R (bound/input frequency ratio)
B5	5.15 R (bound/input frequency ratio)
B6	0.205 R (bound/input frequency ratio)
B7	0.13 R (bound/input frequency ratio)
B8	2.21 R (bound/input frequency ratio)
B9	2.12 R (bound/input frequency ratio)
